# Inconclusive results are not listed. A call without a number means that no potency is given here. Activity calls are given as the source filed them. Unless noted, calls come from the whole dose curve; as a rule, active = well fitted curve in the direction sought with a large enough effect; inconclusive = small, poorly fitted or top-dose-only effect, or another doubt; inactive = no such curve, though single readings can be large; an effect the other way counts as inactive or inconclusive.
# Assays:
# Papain (Carica papaya) = Papain (Carica papaya) (UniProt P00784); assay: Primary qHTS assay for inhibitors of the protease papain (AID 1645873);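 note: papain turnover of Z-FR-AMC read as the AMC fluorescence gain over 10 min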
# Sequence of Papain (Carica papaya) (P00784 whole entry, looked up): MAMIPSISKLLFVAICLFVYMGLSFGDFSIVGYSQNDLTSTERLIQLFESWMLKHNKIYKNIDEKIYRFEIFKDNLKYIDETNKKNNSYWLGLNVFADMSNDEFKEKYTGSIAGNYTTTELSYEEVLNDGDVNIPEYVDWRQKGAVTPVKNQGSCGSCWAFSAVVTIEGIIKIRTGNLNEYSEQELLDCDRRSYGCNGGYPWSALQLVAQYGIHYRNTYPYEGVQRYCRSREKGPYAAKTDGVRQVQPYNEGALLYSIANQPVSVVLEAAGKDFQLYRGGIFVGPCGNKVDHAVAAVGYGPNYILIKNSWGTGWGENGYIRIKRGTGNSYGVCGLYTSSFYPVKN
# [1] = NCATS anti-infectives library activity on HEK293 viability as a counter-qHTS vs the C. elegans viability qHTS (AID 1745854)
# Procedure, shortened: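 HEK293 cells, 1500 per well, exposed 24 hr at 37C in 5% CO2 to compounds in a 1:5 titration, up to 41.7 uM final. Viability read as CellTiter-Glo luminescence after 10 min at room temperature.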
# [2] = biological target: Catechol O-methyltransferase (Homo sapiens) (UniProt P21964); assay: Confirmatory Screen for Target Class Profiling of Small Molecule Inhibitors of Methyltransferases (AID 1745852; calls by dose curve; note: potency is the fitted concentration of half-maximal effect); conditions: MTase-Glo luminescence, SAH detection, recombinant enzyme; measured here: COMT max response; stronger effect = lower value
# Sequence of Catechol O-methyltransferase (Homo sapiens) (P21964 whole entry, looked up): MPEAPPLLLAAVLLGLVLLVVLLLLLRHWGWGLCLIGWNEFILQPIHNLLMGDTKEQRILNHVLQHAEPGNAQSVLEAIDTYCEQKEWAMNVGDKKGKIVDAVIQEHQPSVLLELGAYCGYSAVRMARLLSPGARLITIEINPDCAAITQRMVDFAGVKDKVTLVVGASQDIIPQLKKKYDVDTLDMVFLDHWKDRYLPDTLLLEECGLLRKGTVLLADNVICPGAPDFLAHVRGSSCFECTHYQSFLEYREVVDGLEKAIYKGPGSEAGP
# [3] = biological target: Guanidinoacetate N-methyltransferase (Homo sapiens) (UniProt Q14353); assay: as above; conditions: MTase-Glo luminescence, SAH detection, recombinant enzyme; activity change, negative = inhibition: at 57.3 µM (top of the series) unless noted
# [4] = biological target: Nicotinamide N-methyltransferase (Homo sapiens) (UniProt P40261); assay: as above; conditions: MTase-Glo luminescence, SAH detection, recombinant enzyme; measured here: NNMT max response; stronger effect = lower value
# Sequence of Nicotinamide N-methyltransferase (Homo sapiens) (P40261 whole entry, looked up): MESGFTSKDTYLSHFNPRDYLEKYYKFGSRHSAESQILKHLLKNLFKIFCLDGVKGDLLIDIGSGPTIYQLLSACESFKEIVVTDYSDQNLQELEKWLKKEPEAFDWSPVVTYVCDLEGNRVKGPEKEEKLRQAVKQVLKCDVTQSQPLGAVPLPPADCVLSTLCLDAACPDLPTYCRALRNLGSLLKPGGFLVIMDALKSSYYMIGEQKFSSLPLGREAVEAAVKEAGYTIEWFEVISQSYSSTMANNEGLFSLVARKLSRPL
# [5] = biological target: Phenylethanolamine N-methyltransferase (Homo sapiens) (UniProt P11086); assay: as above; conditions: MTase-Glo luminescence, SAH detection, recombinant enzyme; measured here: PNMT max response; stronger effect = lower value
# Sequence of Phenylethanolamine N-methyltransferase (Homo sapiens) (P11086 whole entry, looked up, the tested form may be a part): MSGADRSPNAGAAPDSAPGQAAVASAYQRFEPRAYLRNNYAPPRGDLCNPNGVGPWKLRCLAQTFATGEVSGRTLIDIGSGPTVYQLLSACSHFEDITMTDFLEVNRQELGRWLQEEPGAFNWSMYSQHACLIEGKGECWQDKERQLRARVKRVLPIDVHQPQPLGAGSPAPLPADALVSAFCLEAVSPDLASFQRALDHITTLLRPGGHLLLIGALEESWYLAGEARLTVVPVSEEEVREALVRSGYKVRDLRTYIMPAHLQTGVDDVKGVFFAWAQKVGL
# [6] = Primary qHTS for inhibitors of nuclear receptor binding SET domain protein 2 (NSD2) in an isogenic RCH-ACV NSD2 p.E1099K mutant (9B) (AID 1645876); note: nearly all actives have a fitted effect of over 70% in size; note: potency is the fitted concentration of half-maximal effect
# [7] = Primary qHTS for inhibitors of nuclear receptor binding SET domain protein 2 (NSD2) in an RCH-ACV wild type WT cells (2C) (AID 1645877); note: potency is the fitted concentration of half-maximal effect; nearly all actives have a fitted effect of over 70% in size
# [8] = biological target: N-terminal Xaa-Pro-Lys N-methyltransferase 1 (Homo sapiens) (UniProt Q9BV86); assay: Confirmatory qHTS for Inhibitors of N-terminal methyltransferase 1 (NTMT1): MTaseGlo Assay (AID 1645874);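 note: luminescence from SAH made as NTMT1 methylates SPKRIA peptide using SAM; nearly all actives have a fitted effect of over 65% in size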
# Sequence of N-terminal Xaa-Pro-Lys N-methyltransferase 1 (Homo sapiens) (Q9BV86 whole entry, looked up): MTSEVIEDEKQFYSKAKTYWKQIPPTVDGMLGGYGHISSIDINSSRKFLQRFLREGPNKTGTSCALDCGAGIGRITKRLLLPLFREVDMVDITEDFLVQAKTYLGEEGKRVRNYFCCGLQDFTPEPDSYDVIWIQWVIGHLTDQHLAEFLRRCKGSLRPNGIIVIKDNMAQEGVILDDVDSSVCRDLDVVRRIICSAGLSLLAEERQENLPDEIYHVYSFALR
# Procedure, shortened: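 qHTS format: NTMT1 125 nM, SAM 100 uM, peptide SPKRIA 1 uM final; 15 min compound preincubation, 30 min reaction at room temperature. MTase-Glo luminescence.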
structure (smiles),measurement,setting,value
C[N+]1(C)C2CCC1CC(OC(=O)c1c[nH]c3ccccc13)C2 (stereo unspecified),Potency,Papain (Carica papaya),inactive
NCCc1ccc(S(=O)(=O)F)cc1,Potency,Papain (Carica papaya),inactive
same,outcome,[1],inactive
CCCN(CCC)CCc1ccc(O)c(O)c1,Potency,Papain (Carica papaya),inactive
same,activity,[2],153%
same,"activity change, negative = inhibition",[3],6.88%
same,activity,[4],-2.74%
same,activity,[5],-0.0665%
CN1CCc2cccc(Cl)c2CC1,Potency,Papain (Carica papaya),inactive
C#CCN[C@H](C)Cc1ccccc1,Potency,Papain (Carica papaya),inactive
C[N+]1(C)CCc2cc3c(cc2[C@H]1[C@@H]1OC(=O)c2c1ccc1c2OCO1)OCO3,Potency,Papain (Carica papaya),inactive
NC(=O)c1cc(N2CC2)c([N+](=O)[O-])cc1[N+](=O)[O-],Potency,Papain (Carica papaya),inactive
CC(C)NP(=O)(NC(C)C)OP(=O)(NC(C)C)NC(C)C,Potency,Papain (Carica papaya),inactive
CCn1cnc2c(Nc3cccc(Cl)c3)nc(N[C@@H]3CCCC[C@@H]3N)nc21,Potency,Papain (Carica papaya),inactive
same,activity,[2],7.4%
same,"activity change, negative = inhibition",[3],4.82%
same,activity,[4],-17.5%
same,activity,[5],1.09%
CC(N)c1cccc(Cl)c1Cl (stereo unspecified),Potency,Papain (Carica papaya),inactive
same,activity,[2],3.38%
same,"activity change, negative = inhibition",[3],5.58%
same,activity,[4],-1.94%
same,activity,[5],-98.4%
CC[C@H]1CN2CC[C@H]1C[C@H]2[C@H](O)c1ccnc2ccc(OC)cc12,Potency,[6],inactive
NC(=O)COc1c(F)cc(SCCNS(=O)(=O)c2ccccc2)cc1F,Potency,Papain (Carica papaya),inactive
Cc1[nH]c2ccc(O)cc2c1CCN,Potency,Papain (Carica papaya),inactive
CCS(=O)(=O)Nc1cccc(C(=C2CCCCC2)c2cnc[nH]2)c1,Potency,Papain (Carica papaya),inactive
NCC(O)c1cc(O)c(O)cc1F (stereo unspecified),Potency,Papain (Carica papaya),inactive
same,activity,[2],129%
same,"activity change, negative = inhibition",[3],4.77%
same,activity,[4],-1.34%
same,activity,[5],31.6%
c1ccc2cc(CC3=NCCN3)ccc2c1,Potency,Papain (Carica papaya),inactive
same,activity,[2],5%
same,"activity change, negative = inhibition",[3],3.5%
same,activity,[4],0.294%
same,activity,[5],4.14%
COc1ccc2c(c1O)-c1cccc3c1[C@@H](C2)N(C)CC3,Potency,Papain (Carica papaya),inactive
NNC(=O)c1ccc(O)cc1,Potency,Papain (Carica papaya),inactive
COc1ccc(CNC(=O)/C=C/c2ccc3[nH]cc(CCN(C)C)c3c2)cc1,Potency,Papain (Carica papaya),inactive
CN1CC[C@@]2(C)c3cc(O)ccc3N(C)C12 (stereo partly specified),Potency,Papain (Carica papaya),inactive
same,activity,[2],-27.2%
same,Potency,[3],24.3 µM (active)
same,activity,[4],-23.6%
same,activity,[5],-16.3%
NNC(N)=O,Potency,Papain (Carica papaya),inactive
CC(C)(C)OC(=O)NC1[C@H]2CNC[C@@H]12 (stereo partly specified),Potency,Papain (Carica papaya),inactive
CCOC(=O)c1ncn2c1[C@@H]1CCCN1C(=O)c1cc(OC)ccc1-2,Potency,Papain (Carica papaya),inactive
CCN1C[C@@]2(COC)C3[C@@H](OC)C4[C@@H]1C3([C@@H]1C[C@]3(O)[C@H](OC(=O)c5ccccc5)[C@@H]1[C@]4(OC(C)=O)[C@@H](O)[C@@H]3OC)[C@H](OC)C[C@H]2O,Potency,Papain (Carica papaya),inactive
CN1C2CCC1CC(OC(c1ccccc1)c1ccccc1N)C2 (stereo unspecified),Potency,Papain (Carica papaya),inactive
CP(=O)(O)C1=CCNCC1,Potency,Papain (Carica papaya),inactive
CN1CCc2cc(O)cc3c2[C@H]1Cc1ccc(O)c(O)c1-3,Potency,Papain (Carica papaya),inactive
same,activity,[2],-101%
same,"activity change, negative = inhibition",[3],-1.59%
same,activity,[4],-4.5%
same,activity,[5],-1.47%
O=[N+]([O-])/C=C/c1ccc2c(c1)OCO2,Potency,Papain (Carica papaya),inactive
CC12NC(Cc3ccccc31)c1ccccc12 (stereo unspecified),Potency,Papain (Carica papaya),inactive
N#C/C(=C/c1ccc(O)c(O)c1)C(N)=S,Potency,Papain (Carica papaya),inactive
same,Potency,[6],8.2 µM (active)
same,Potency,[7],9.2 µM (active)
same,activity,[2],52.2%
same,"activity change, negative = inhibition",[3],-6.16%
same,activity,[4],-5.97%
same,activity,[5],1.47%
N#CCCN,Potency,Papain (Carica papaya),inactive
NC(N)=Nc1ccc2[nH]c3c(c2c1)C[C@@]1(O)[C@H]2Cc4ccc(O)c5c4[C@@]1(CCN2CC1CC1)[C@H]3O5,Potency,Papain (Carica papaya),inactive
same,Potency,[8],inactive
CCCN1CCc2cccc3c2[C@H]1Cc1ccc(O)c(O)c1-3,Potency,Papain (Carica papaya),inactive
same,activity,[2],4.79%
same,"activity change, negative = inhibition",[3],5.72%
same,activity,[4],-3.62%
same,activity,[5],6.46%
N[C@@]1(C(=O)O)CC[C@@H](C(=O)O)C1,Potency,Papain (Carica papaya),inactive
CC(N)Cc1c[nH]c2ccc(OCc3cccs3)cc12 (stereo unspecified),Potency,Papain (Carica papaya),inactive
O=C1CC[C@@]2(O)C3Cc4ccc(O)c5c4C2(CCN3CC2CC2)[C@H]1O5 (stereo partly specified),Potency,Papain (Carica papaya),inactive

# Source: PubChem BioAssay (NCATS)
